# Experimental data: PMC5540273 (PLoS ONE, 2017)
# How the values were obtained:
# Conditions in all cases: concentration: 1 μM,replicates: in singlicate; n = 1
# CLK2 = test system: CLK2
# CLK3 = test system: CLK3
# CLK4 = test system: CLK4
# CSF1R-autoinhibited = test system: CSF1R-autoinhibited
# CSF1R = test system: CSF1R
# CSK = test system: CSK
# CSNK1A1L = test system: CSNK1A1L
# CSNK1A1 = test system: CSNK1A1
# CSNK1D = test system: CSNK1D
# CSNK1E = test system: CSNK1E
# 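Also: KINOMEscan kinase panel screen.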
SMILES,%Inh (CLK2),%Inh (CLK3),%Inh (CLK4),%Inh (CSF1R-autoinhibited),%Inh (CSF1R),%Inh (CSK),%Inh (CSNK1A1L),%Inh (CSNK1A1),%Inh (CSNK1D),%Inh (CSNK1E)
O=C(NCC1CC1)c1ccc(-c2cc(C(=O)NC3CC3)ccc2F)cc1 [GW810445],15%,0%,0%,8%,0%,0%,0%,0%,0%,0%
CC(=O)c1c(-c2ccncc2)[nH]c(-c2ccncc2)c1C [GW493036],82%,65%,96.1%,19%,12%,8%,79%,93.4%,93.7%,90%
COc1cc2ncn(-c3cc(OCC4CCCCC4)c(C(N)=O)s3)c2cc1OC [GSK204559],2%,5%,33%,0%,19%,0%,22%,0%,10%,0%
FC(F)(F)c1cc(Br)cc(Nc2nccc(-c3cnn4ncccc34)n2)c1 [GW810578],95.6%,79%,85%,0%,61%,17%,68%,58%,91.9%,75%
COc1cccc(C2=C(Nc3cccc(Cl)c3)C(=O)NC2=O)c1 [SB-341556],69%,0%,55%,0%,18%,0%,0%,36%,10%,20%
Cn1ccc2ncnc(Oc3ccc(NC(=O)Nc4cccc(C(F)(F)F)c4)c(F)c3)c21,9%,4%,0%,0%,99.9%,0%,0%,39%,22%,13%
COc1cccc(CNC(=O)NC2CCN(c3ccnc(Nc4cc(OC)c(OC)c(OC)c4)n3)C2)c1 (centres unmarked) [GSK1379765],0%,0%,16%,29%,15%,20%,16%,0%,14%,18%
COc1cccc(OC)c1C(=O)Nc1cccc(-c2nn3ccccc3c2-c2ccnc(Nc3cccc(F)c3)n2)c1 [GSK361065],21%,0%,0%,4%,60%,18%,0%,25%,9%,64%
